Several values for one entry are separate records, joined by “and”; a condition that tells them apart may be missing. Equal values may be shown once. Among all 69,000 compounds or so, about 2,600 (3.8%) were called active. Rule as the data show it: active = activity change below about -70% (passing the limit was not always enough); inconclusive = no clear call, values can overlap the other calls. Many of the other results were omitted from the sample, so actives are more common in it than they were. Some compounds were tested as several samples or in several runs, with calls that do not always agree.
Test: inhibitors of Toxoplasma growth in IFN-γ-primed hosts – cell-based, primary screen (AID 1259416);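 also: host cells are HeLa cells infected with Toxoplasma gondii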
Details: Toxoplasma gondii growth in IFN-gamma-treated host cells; stronger effect = lower value; concentration not given here

SMILES	activity change, negative = inhibition
O=C(Nc1ccccc1)c1c(O)c2cccnc2n(Cc2ccccc2)c1=O	-29% (inactive)
CN(Cc1ncc[nH]1)C1CCC2(CCNCC2)CC1	-23.6% (inactive)
c1cc(-c2cccc3c2CCNC3)cc(-n2cnnc2)c1	-1.55% (inactive)
CCCCCCCCCCCCCC(=O)O[C@@H]1[C@@H](C)[C@@]2(O)[C@@H](C=C(CO)C[C@]3(O)C(=O)C(C)=C[C@@H]23)[C@@H]2C(C)(C)[C@]12OC(C)=O	-78.2% (active) and -67.3% (inactive)
COc1ccc2c(c1)C1(CCN(C(=O)C(C)(C)NC(=O)OCc3ccccc3)CC1)CC2CC(=O)O (stereo not drawn)	0.749% (inactive)
CCc1ccc(NC(=O)c2cc3cccnc3n(Cc3ccccc3F)c2=O)cc1	49.4% (inactive)
CC(C)N1C[C@H]2CN(C(=O)c3cccs3)C[C@@H]2C1	13.5% (inactive)
CC[N+]1(C)CCCC(OC(=O)C(O)(c2ccccc2)c2ccccc2)C1 (stereo not drawn)	-81.7% (active) and 11.1% (inactive) and 46.8% (inactive)
CN1CCC2(COCc3cnc(NCc4ccco4)nc32)C1 (stereo not drawn)	-59.4% (inactive)
Cc1cc(C)cc(NC(=O)c2c(O)c3cccnc3n(Cc3ccccc3)c2=O)c1	135% (inactive)
O=C(Nc1cccc(F)c1)N1CC2CNC(C2)C1 (stereo not drawn)	-49% (inactive)
CC(C)c1ccc(NC(=O)c2cc3cccnc3n(Cc3ccc(Cl)cc3)c2=O)cc1	70.6% (inactive)
COc1cc([C@@H]2c3cc4c(cc3[C@H](OC(C)=O)[C@H]3COC(=O)[C@H]23)OCO4)cc(OC)c1OC	-81.8% (active)
CCN1CCO[C@@H]2CN(Cc3ccc4ccccc4n3)C[C@H]2C1	-44.8% (inactive)
CNC(=O)[C@H]1CC2CN(C(=O)Cc3cccs3)CC2N1C (stereo partly drawn)	-9.27% (inactive)
COc1ccc(NC(=O)c2cc3cccnc3n(Cc3ccc(Cl)cc3)c2=O)c(OC)c1	113% (inactive)
c1ccc2c(c1)[I+]c1ccccc1-2	-75.9% (active) and -69.4% (inactive)
CO[C@@H]1CCN(C(=O)c2ccc(C)cn2)[C@H]2CN(CC3CC3)C[C@@H]12	294% (inactive)
CC(C)(Cc1c[nH]c2ccc(Cl)cc12)NCCOc1ccccc1OCC1CC1	-75.1% (active) and -81.3% (active)
COc1ccc(CN2CCCC23CCCN(C(=O)Cc2ccc(Cl)cc2)C3)cc1F (stereo not drawn)	84.8% (inactive)
COc1ccc(OC)c(NC(=O)c2cc3cccnc3n(Cc3ccccc3F)c2=O)c1	10.9% (inactive)
CCc1cnc(C)nc1N1CCC2(CC1)CN(C)CCN2C	-5.22% (inactive)
C=CCNC(=O)c1cn(Cc2ccc(C)o2)cc(C(=O)N2CCCCCCC2)c1=O	-1.9% (inactive)
CC(=O)O[C@H]1CC[C@@]2(C)C(=CCC3C2CC[C@]2(C)C(=O)CCC32)C1 (stereo partly drawn)	-55.1% (inactive)
C/C=C/c1ccc(C2[C@@H]3CN(S(C)(=O)=O)C[C@H]2N3)cc1 (stereo partly drawn)	4.19% (inactive)
CC(Cc1ccccn1)N(C)Cc1ncc[nH]1 (stereo not drawn)	15.6% (inactive)
Cc1nc(N2CCCN3CCC[C@H]3C2)c2cnn(C)c2n1	2.34% (inactive)
CC(NC(=O)c1c(O)c2cccnc2n(Cc2ccccc2)c1=O)c1ccccc1 (stereo not drawn)	-120% (active)
